This is an account of results in PubChem BioAssay.

Unmarked numbers belong to inactive results. The source made the active and inactive calls.

The assay can be described thus: PSAC antagonists in infected red cells, primary screen, cell-based, P. falciparum Indochina, OD700, 1 h (AID 1154). Particulars: P. falciparum Indochina infected RBC osmotic lysis, higher = more signal, called active from +8 up or from −8 down.
As to `COc1ccc(C#Cc2ccc3c(c2)[C@]2(C(=O)N3)[C@H](C(=O)N3CCN(c4ncccn4)CC3)[C@H]3C(=O)O[C@H](c4ccccc4)[C@H](c4ccccc4)N3[C@@H]2c2ccc(O)cc2)cc1`, the z-score is 1.5. Take `CCCC[C@H]1C[C@@H]1[C@@H]1N(P(=O)(c2ccccc2)c2ccccc2)[C@](CO)(c2ccccc2)CC12CC2`: the z-score was 4.95. As to `O=C(N1CCCCC1)[C@]1(CCS(=O)(=O)c2ccccc2)N=C(c2ccc(OCCCO)cc2)O[C@@H]1c1ccccc1`, the z-score is 27.2 (active). Consider `OCCCc1cc[n+](Cc2cccc(OC(F)(F)F)c2)cc1`, for which the z-score was 0.514.

For `COc1ccc([Si](C)(C)[C@H]2[C@H](CC(=O)N3CCC[C@H]3CO)O[C@@]3(C(=O)N(Cc4cccc(N5CCC5=O)c4)c4ccccc43)[C@@H]2C)cc1`, the z-score was 6.65. Regarding `CCCNC(=O)[C@@]1(c2ccc([N+](=O)[O-])cc2)CC(=O)N(CC23CC4CC(CC(C4)C2)C3)[C@@H]1c1ccc(CO)cc1I`, the z-score was 26 (active). For `CCCNC(=O)[C@@]1(C)c2ccccc2C(=O)N(Cc2cc(F)cc(C(F)(F)F)c2)[C@H]1c1ccc(CO)cc1`, the z-score was 7.04. With `C=C[C@H](C)[C@H](OC(=O)Nc1ccc(OC)cc1)c1ccc(O)c2ccccc12` the figure was 1.71; with `O=c1cccc(-c2ccccc2)o1`, 3.18. In the case of `CC1CC/C=C\[C@H]2OC34C=CCN(Cn5nnc6ccccc65)C(=O)[C@H]3N(CCCO)C(=O)[C@@H]4C2C(=O)O1` (stereo not given in full), the z-score was 0.935. With `COc1ccc(C#Cc2ccc3c(c2)[C@]2(C(=O)N3)[C@H](c3ccc(OCCO)cc3)N3[C@H](c4ccccc4)[C@H](c4ccccc4)OC(=O)[C@H]3[C@@H]2C(=O)Nc2nc3ccccc3s2)cc1`, the z-score was 2.24. With `C=C(C(=O)CC[C@H](OC(=O)c1cccnc1)c1ccccc1OCCO)C(C)C` the figure was 9.51 (active). With `C=CC[C@@]1(C(=O)NCCN2CCOCC2)N=C(c2ccc(OCCCO)cc2)O[C@@H]1c1ccccc1CN=[N+]=[N-]` the figure was 24.4 (active); with `C=CCOC(=O)[C@H]1[C@@H]2C(=O)O[C@@H](c3ccccc3)[C@@H](c3ccccc3)N2[C@@H](c2ccc(OCCOC(=O)[C@@H]3C[C@@H]4C(=O)NCC(=O)N4[C@@H]3c3ccc(O)cc3)cc2)[C@]12C(=O)Nc1ccc(I)cc12`, 1.63; with `CCOC(=O)C[C@H]1[C@H](OC(=O)c2ccc(C(=O)c3ccccc3)cc2)[C@@H](NC(=O)c2ccc3ccccc3n2)c2cc(OCCCO)ccc2N1C(=O)c1ccc2ccccc2n1`, 5.2. Then `C=CCC(OC(C)=O)[C@@H]1[C@@H](N(Cc2ccc(-c3cccc(C(F)(F)F)c3)o2)C(=O)Cc2ccc(OC)cc2)c2cc(OCCCO)ccc2N1C(=O)Cc1ccc(OC)cc1` (stereo not given in full), with 1.66. In the case of `C=CCC(OC(C)=O)[C@@H]1[C@@H](N(Cc2ccc(-c3ccccc3)cc2)C(=O)c2ccc(C)cc2)c2cc(OCCCO)ccc2N1C(=O)Cc1ccc(OC)cc1` (stereo not given in full), the z-score was 0.398. Turning to `C=C(COC)C(=O)CC[C@@H](OC(=O)c1ccccc1-c1ccccc1C(=O)O)c1ccc(CO)o1`, the z-score was 0.508.

For `CN(C)CCCC[C@@H]1NC(=O)[C@@H]2C[C@H](C(=O)NCCCCCN)[C@H](c3ccc(O)cc3)N2C1=O`, the z-score is -0.327. Take `CN(C)CCCN1C(=O)[C@@]2(c3ccc([N+](=O)[O-])cc3)CC(=O)N(C3CCCCC3)[C@@H]2c2ccc(CO)cc21`: the z-score was -0.275.

`O=C1C2C=CC(C(O)c3cccc4ccccc34)N(n3cnnc3)C2C(=O)N1Cc1ccccc1` (stereo not given): the z-score was -0.0851. With `COCCCNC(=O)[C@]1(Cc2ccccc2N=[N+]=[N-])N=C(c2ccc(OCCCO)cc2)O[C@@H]1c1ccccc1CN=[N+]=[N-]` the figure was 28.1 (active); with `C=C(COC)C(=O)CC[C@H](OC(=O)c1cccnc1)c1ccccc1OCCO`, 8.77 (active).

With `CCOC(=O)N1C(c2ccc(OCCCO)cc2)=NC(C(=O)OC)N1C(=O)OCC` (stereo not given), the z-score was 20.5 (active).

Turning to `C=CCOC(=O)[C@H]1[C@@H]2C(=O)O[C@@H](c3ccccc3)[C@@H](c3ccccc3)N2[C@@H](c2ccc(OCCOC(=O)[C@H]3C[C@H]4C(=O)N[C@@H](CCCC[N+](C)(C)C)C(=O)N4[C@H]3c3ccc(O)cc3)cc2)[C@]12C(=O)Nc1ccccc12`, the z-score is -2.12. `CC(C)N1C(=O)c2ccccc2[C@](C)(C(=O)NCCCN(C)C)[C@@H]1c1ccc(CO)cc1`: the z-score was 2.5. With `C=CCC(OC(C)=O)[C@@H]1[C@@H](N(Cc2ccc(-c3ccccc3)cc2)C(=O)c2ccc(C)cc2)c2cc(OCCCO)ccc2N1C(=O)c1ccc2ccccc2n1` (stereo not given in full) the figure was 0.225. Then `COC(=O)[C@@]1(Cc2ccc(F)cc2)[C@H]2c3cc(C(=O)N4CCCC4)n(Cc4ccc(Cl)c(C(F)(F)F)c4)c3C[C@H]2CN1C(=O)c1ccccc1`, with 3.16. Regarding `COCCCNC(=O)[C@@]1(Cc2ccccc2I)c2ccccc2C(=O)N(Cc2ccccc2)[C@H]1c1ccc(CO)cc1`, the z-score was 11.1 (active).

With `CC(=O)NCCCC[C@@H]1NC(=O)[C@@H]2C[C@H](C(=O)NCc3ccc(F)cc3)[C@H](c3ccc(O)cc3)N2C1=O`, the z-score is 1.63.

For `CCOC(=O)C1=CC[C@@H](c2cccc(Cl)c2)N(S(=O)(=O)c2ccc(C)cc2)[C@H]1c1ccc(C#N)cc1`, the z-score is 1.53.

On to `CCCNC(=O)[C@@]1(C)c2ccccc2C(=O)N(Cc2cc(C(F)(F)F)cc(C(F)(F)F)c2)[C@H]1c1ccc(CO)cc1`, for which the z-score is 4.6.

With `COC(=O)c1c2oc(c1C(=O)OC)C(=O)N[C@H](Cc1ccccc1)Cn1nncc1C1(CCCCC1)NC(=O)N[C@H](CO)CC2`, the z-score was 5.12. With `CN(C)CCCC[C@@H]1NC(=O)[C@@H]2C[C@H](C(=O)NCc3ccc(F)cc3)[C@H](c3cccc(OCCO)c3)N2C1=O` the figure was 5.87; with `COc1ccc([Si](C)(C)[C@@H]2[C@@H](CCn3cc([C@H](O)c4ccccc4)nn3)O[C@]3(C(=O)N(C)c4ccccc43)[C@H]2C)cc1`, 4.2.
